# Bioassay records: PubChem, several laboratories
# KCC2 mod – modulators of human KCC2 chloride dependent transport; hit rate 2.2% among 190,000; Q9H2X9; AID 1456; B-score of Tl+ flux slope (higher = more flux/activation; lower = inhibition) at 10 µM; KCC2 cells, thallium flux FluoZin-2 fluorescence;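 active means thallium flux slope and its plate-corrected score both differing from the plate sample mean at a set confidence after two filtering rounds, in either direction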;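 further: slope of fluorescence scaled to starting intensity during 10 to 20 s after thallium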
# Cardio protect – protects H9c2 cardiomyocytes from peroxide injury; hit rate 0.63% among 360,000; protection from H2O2 cell death, % at 20 µM; AID 588492; H2O2 injury protection, ATPLite, 2 h;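 active means compounds giving at least 50% protection of heart cells from peroxide-induced death in the single-dose screen, raw or plate-pattern-corrected value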;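 further: 0% = DMSO wells with peroxide and 100% = DMSO wells without peroxide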
# PHOSPHO1 block – inhibitors of human PHOSPHO1 phosphatase; recombinant PHOSPHO1, absorbance phosphatase assay; inhibition, % at 13.3 µM; hit rate 1.1% among 290,000; in the data active means inhibition above about 60%
# Target sequence (Q8TCT1 whole entry, looked up): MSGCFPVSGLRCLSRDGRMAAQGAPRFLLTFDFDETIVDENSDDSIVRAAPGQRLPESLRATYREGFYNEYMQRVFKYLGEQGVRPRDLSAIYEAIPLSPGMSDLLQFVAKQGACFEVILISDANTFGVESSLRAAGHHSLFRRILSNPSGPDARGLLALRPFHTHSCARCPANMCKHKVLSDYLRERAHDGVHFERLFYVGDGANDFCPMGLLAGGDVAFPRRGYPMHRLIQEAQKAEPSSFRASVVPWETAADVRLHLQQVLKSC
# Efflux pump mplx – antifungal efflux pump inhibition, Nile Red retention; S. cerevisiae Candida pump triplex; inhibition, % at 10 µM; hit rate 0.44% among 330,000; AID 485275;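 active means plate passing quality check with inhibition over a set limit, or well fluorescence over plate mean plus 4 SD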;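 further: Nile Red retained in pooled yeast measured as flow cytometry median fluorescence; 0% = buffer negative control and 100% = Enniatin B positive control; higher means more Nile Red kept so more efflux inhibition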
# Calb FLC – affects C. albicans growth with fluconazole; growth inhibition, % (concentration not given with the values); hit rate 0.57% among 300,000; AID 1979; C. albicans CaCi-2 (fluconazole-resistant clinical isolate) + fluconazole, Alamar Blue growth, 48 h;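 active means growth inhibition above about 58% in most replicates, limit read from the data, passing the limit was not always enough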;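 further: all wells also contain fluconazole at 8 µg/ml as a sub-toxic cotreatment; 0% = median of DMSO wells and 100% = median of geldanamycin control wells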
# * marks the source's active call; other numbers are inactive results; ? = inconclusive; / = not tested or not shown. Most compounds without a hit are left out; they make up all but 3.3% or so of the library.
SMILES,KCC2 mod,Cardio protect,PHOSPHO1 block,Efflux pump mplx,Calb FLC
O=C1c2ccccc2[C@@H]2C[C@H]3O[C@H]3CCN12,/,2,/,0,/
CCCC(=O)NNC(=O)CCC(=O)Nc1ccccc1Cl,-0.17,4,28,0,2
S=C(N/N=C/c1ccccc1Cl)Nc1ccccc1,16*,-7,8,0,-17
Cc1ccc(CO/N=C\Cc2snc(Sc3ncc(C(F)(F)F)cc3Cl)c2C#N)cc1,-0.34,-14,95*,0,12
CC(C)Sc1cc(N2CCCC2)nc(-c2ccccc2)n1,-0.13,-6,-6,0,-1
CC(=O)Nc1ccc(Oc2ccc([N+](=O)[O-])cc2Cl)cc1,-0.49,-9,-1,0,40
COc1cccc(OCC(=O)Nc2ccncc2)c1,/,-7,24,0,4
Cc1cccc(NC(=O)NNC(=O)c2ccccn2)c1,/,5,/,0,/
CC(=O)c1ccc(-c2ccc(C(=O)Nc3nc(-c4ccccn4)cs3)o2)cc1,/,99*,/,0,/
CCOC(=O)c1ccc(-c2ccc(C3Nc4ccccc4C(=O)N3O)o2)cc1 (configuration not stated),7.1*,59*,-9,0,91*
CCN1CCN(Cc2c(O)ccc3c(=O)c(-c4ccccc4OC)coc23)CC1,/,0,9,0,-1
COc1cccc(NC(=O)c2ccc(N3C(=O)C4CC=CCC4C3=O)cc2)c1 (configuration not stated),/,-7,/,0,-14
COC(=O)CCN1CCN(S(=O)(=O)c2ccccc2Br)CC1,0.42,-2,62*,0,18
O=C(Cn1cc([N+](=O)[O-])cn1)N1CCc2ccccc2C1,-0.039,-6,61*,0,-8
COCCN(CCOC)S(=O)(=O)c1ccc(C(=O)Nc2ccc([N+](=O)[O-])cc2OC)cc1,-0.023,2,32,0,0
COC(=O)c1ccc(/C=C/c2nc3ccccc3c(=O)[nH]2)cc1,/,-10,15,0,3
O=C(NCC1CC1)c1ccc2c(c1)S(=O)(=O)c1cc(Cl)ccc1C2=O,/,25,/,0,/
O=C(NCc1nnc(SCC(=O)N2CCOCC2)o1)c1ccccc1,/,1,/,/,/
CCn1c(C)c(C)c2cc(C(=O)NCCCN3CCCCC3C)ccc21 (configuration not stated),/,3,48,0,4
O=C(c1ccc(N2CCCC2)c([N+](=O)[O-])c1)N1CCc2ccccc2C1,/,-3,/,0,3
Cc1cccc(NC(=O)CSc2nnc(CNC(=O)c3ccco3)n2C)c1,/,-1,36,0,9
O=C(CSc1ccccc1)N/N=C/c1ccccc1O,-0.13,51*,48,0,2
Cc1ccc(N2CC(C(=O)Oc3cccc(N4C(=O)CCC4=O)c3)CC2=O)cc1 (configuration not stated),7.1*,3,3,0,0
CC1(c2ccc(Cl)c(Cl)c2)NC(=S)N2C1NC(=S)N2c1ccccc1 (configuration not stated),-2.4,7,89*,0,2
COc1cc(-c2cc(C(=O)Nc3ccncc3)c3ccccc3n2)cc(OC)c1OC,/,50,/,0,/
SMILES,KCC2 mod,Cardio protect,PHOSPHO1 block,Efflux pump mplx,Calb FLC
COc1cc(-c2cnc3c(NC=O)cc(-c4cccnc4)cn23)cc(OC)c1OC,/,76*,/,/,/
N#Cc1ccccc1S(=O)(=O)N1CCN(c2nc(-c3cccnc3)nc3ccccc23)CC1,/,83*,/,/,/
Fc1cccc(C2NN=C(c3ccccc3)S2)c1 (configuration not stated),26*,-7,16,0,-19
C/C(=N\NC(=O)COc1ccccc1-c1ccccc1)c1ccccn1,-0.47,39,21,0,15
Cc1nn(-c2ccccc2)c(C)c1C(=O)OCC(=O)Nc1ccccc1Cl,/,-1,/,/,/
CC(=O)N(/N=C1\Sc2ccccc2C1=O)c1ccc(C)cc1C,-0.76,-33,94*,0,-4
CCOc1ccccc1Nc1cc(C)nc2ccc(C)cc12,/,-10,/,0,-2
COc1c(C)cc(Br)cc1C(=O)Nc1cccc(-c2nc3ncccc3o2)c1,0.9,115*,-15,0,-9
O=C(COC(=O)CCSc1ccccc1Cl)NCc1ccco1,-1,2,25,0,5
O=C(c1ccco1)N1CCN(C(=O)c2cc(-c3ccncc3)nc3ccc(Br)cc23)CC1,/,53*,/,0,-2
Nc1ccc(Oc2ccc3c(c2)OCO3)cc1,-0.6,2,61*,0,0
O=c1cc(COc2ncnc3c(Cl)cc(Cl)cc23)nc2sccn12,-0.24,55*,42,0,-4
CCN(CC)CCn1c(=S)[nH]c2cc(C(=O)N3CC(C)CC(C)C3)ccc2c1=O (configuration not stated),/,3,13,0,3
COc1ccc(CCNc2ncnc3[nH]ncc23)cc1OC,/,-15,29,0,-7
COCCCNC(=O)c1ccc2sc(C3=C[C@@H](O)[C@@H](O)[C@@H](CO)O3)nc2c1,/,0,/,/,/
Cc1ccc(N=Nc2ccc(O)c(/C=N\NC(=O)c3ccc(N)cc3)c2)cc1C,0.46,56*,17,0,?
O=C(CCc1nc2ccccc2c(=O)[nH]1)OCCOc1ccc(Cl)cc1,-0.29,66*,5,0,-15
COc1cc(C2CC(=O)N3CN(c4ccccc4C)CSC3=C2C#N)cc(OC)c1OC (configuration not stated),0.091,/,88*,0,?
Cc1nn(C)cc1/C=C1\SC(=S)NC1=O,0.21,0,56,0,17
CC1CCCCC1NC(=O)CCCn1c(=S)[nH]c2ccccc2c1=O (configuration not stated),0.47,6,-8,0,2
O=C(N/C(=C/c1cccs1)C(=O)N1CCOCC1)c1cccs1,-1.1,-2,60*,0,-4
NC(=O)c1c(/N=C/c2cccnc2)sc2c1CCCC2,-0.87,4,77*,0,31
CC(=O)Nc1ncc(Cc2cccc(Cl)c2)s1,1.2,-7,60*,0,-7
CC(=O)c1cnc(Nc2ccccc2)s1,0.3,-5,-14,0,14
Cc1ccc(-n2nc3c(c2NC(=O)C(C)(C)C)CSC3)c(C)c1,-0.0086,16,88*,0,12
C/C(=N\Nc1ccc2nncn2n1)c1ccccn1,1,58*,28,0,2
NS(=O)(=O)c1ccc(-c2ccc(/C=N/NC(=O)c3ccccc3O)o2)cc1,-0.41,14,13,0,-4
CCN(CC)S(=O)(=O)c1cc(C(=O)OC(C)C(=O)NCc2ccco2)ccc1C (configuration not stated),/,0,/,0,/
Cc1ccc2nc(CSc3nc(C)ccc3C#N)[nH]c2c1,-1.1,-13,100*,0,4
